According to PubChem BioAssay (NCI):
This is part of a sample that, as a whole, favours compounds with a hit. Of some 83,000 tested, about 20% had one in any assay.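 Method: cells in 96-well plates; compound added at one concentration; 48 h incubation; percent growth measured; values under 10 scored active.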 Values without a mark were called inactive. The source made the active and inactive calls.

These molecules were tested on IGROV1 ovarian (assay: NCI-60 one-dose screen, 48 h (100 = growth as untreated, 0 = no growth, -100 = all killed)). Conditions: 1 µM.
Experimental: Growth inhibition of the IGROV1 human tumor cell line is measured as a screen for anti-cancer activity. Cells are grown in 96 well plates and exposed to the test compound for 48 hours. Compounds are tested at a single concentration, which is 10^-5 M for most compounds. The reported endpoint is percent growth (GI% or GIPRCNT), where numbers from 0 - 100% represent growth inhibition, and numbers from -100% - 0 represent cell death. For example, a value of 40 represents 60% growth inhibition. A value of 0 means no net growth occurred over the course of the experiment. A value of -40 indicates 40% of cells at the beginning of the experiment died by the end of the experiment. A value of -100 means all cells are dead at the end of the experiment.
NCI-60 Human Tumor Cell Lines Screen was performed using the standard one-dose NCI protocol, which is described in more detail at https://dtp.cancer.gov/discovery_development/nci-60/default.htm.
Compounds with GIPRCNT values below 10 were considered active. Activity score was based on GIPRCNT using the following formula: […]
Score is 0 for GIPRCNT values of 100 or above, 50 for GIPRCNT values of 0, and 100 for GIPRCNT values of -100.

| Structure (SMILES) | growth [%] |
| --- | --- |
| CC/C(=C(\c1ccc(O)cc1)c1ccc(OCCNC)cc1)c1ccccc1 | 101 |

Same assay, conditions: 10 µM

| Structure (SMILES) | growth [%] |
| --- | --- |
| CC/C(=C(\c1ccc(O)cc1)c1ccc(OCCNC)cc1)c1ccccc1 | 96.9 |

Same assay, conditions: 10 µM unless noted

| Structure (SMILES) | growth |
| --- | --- |
| CC(=O)C[n+]1cccc2c3ccccc3ccc21 | 95.2% |
| ClC(Cn1ncc2c(Nc3cccc(Br)c3)nc(SCCN3CCOCC3)nc21)c1ccc(Br)cc1 (stereo not given) | 28.3% |
| S=C(NCCc1ccccc1)Nc1ccc(OCc2nc3ccc(Cl)cc3[nH]2)cc1 | 31.4% |
| O=C(c1ccc(O)cc1)C1[C@H](c2ccc(Cl)cc2)[C@@H](c2ccccc2)NC12C(=O)Nc1ccc(Br)cc12 (stereo not given in full) | -40.4% (active) |
| COC(=O)c1c(C(=O)OC)c2ccc3c4ccccc4ccc3n2c1C(=O)OC | 114% |
| COc1cc(/C=C/C(=O)c2cnn(-c3cc(=O)[nH]c4ccccc34)c2C)cc(OC)c1OC | 6.78% (active) |
| Cc1ccc2c(c1)/C(=C/C(=O)c1cc3ccccc3oc1=O)C(=O)N2 | 102% |
| COc1cc(CNC(=O)C[C@H](C)CCC=C(C)C)ccc1OCc1cn(-c2ccccc2Cl)nn1 | 87.1% |
| CN(C)CCOc1ccc(C(=O)C2[C@H](c3ccc(Cl)cc3)[C@@H](c3ccccc3)NC23C(=O)Nc2ccc(Cl)cc23)cc1 (stereo not given in full) | -87% (active) |
| COc1ccc(NC2=C(I)C(=O)C(C)=C(C)C2=O)cc1 | 15.3% |
| COc1cc2cc(C(=O)N3C[C@@H](CCl)c4c3cc(OC(=O)N(C)CCSSCCN3CCOCC3)c3ccccc43)[nH]c2c(OC)c1OC | -27.6% (active) |
| O=C(NN1C(=O)/C(=C/C=C/c2ccc([N+](=O)[O-])o2)SC1=S)c1ccc([N+](=O)[O-])cc1 | -96.4% (active) |
| O=C(c1ccc(Cl)cc1)C1[C@H](c2ccccc2Cl)[C@@H](c2ccccc2)NC12C(=O)Nc1ccc(Cl)cc12 (stereo not given in full) | -42.5% (active) |
| COc1ccc(NC(=O)NN2C(=O)c3ccccc3N(C)C2c2ccc(OC)cc2)cc1 (stereo not given) | 108% |
| O=C(N/N=C/c1c[nH]c2ccccc12)Nc1ccccc1Cl | 19.9% |
| O=CNc1ccc(-n2cnc3cc(-c4ccc(O)cc4)ccc32)cc1 | 118% |
| COc1ccc(Nc2nnc(-c3c[nH]c4ccccc34)o2)cc1 | 60.9% |
| N#Cc1ccc(C(=O)NNC(=O)CSc2nc3sc4c(c3c(=O)n2-c2ccc(Cl)cc2)CCCC4)cc1 | 30.7% |
| O=C1Nc2ccccc2/C1=C\c1ccc(OCC(=O)c2ccc(Br)cc2)cc1 | 78.3% |

| Structure (SMILES) | growth |
| --- | --- |
| c1ccc(CSc2nnc(-c3ccc4nc(-c5ccccc5)[nH]c4c3)o2)cc1 | 63.6% |
| COc1cc(/C=N/NC(=O)c2ccc(OCc3nc4ccc(Cl)cc4[nH]3)cc2)cc(OC)c1OC | 43.1% |
| CCN1C(=O)N(CC)C2NNC(Sc3c(C(=O)O)c4ccccc4n(CC(C)C)c3=O)=NC21 (stereo not given) | 20% |
| Nc1cc2ccccc2c(=O)n1NC(=O)c1ccccc1 | 90.2% |
| CCOC(=O)/C(F)=C/C1CC1CCc1ccc(OCC)cc1 (stereo not given) | 92.5% |
| Cc1ccccc1NC(=O)c1cccc(NC(=O)CCl)c1 | 29.5% |
| COc1ccc(-c2cc(C(=O)OCc3ccc(Br)cc3)nn2-c2ccc(S(C)(=O)=O)cc2)cc1OC | 95.6% |
| CC1=C(C(=O)Nc2ccccc2)C(c2ccc3ccccc3c2)n2c(nc3ccccc32)N1 (stereo not given) | 67.4% |
| COc1ccc(-c2cc(-c3cc(C(C)C)c(O)cc3C)nn2-c2ccc(S(N)(=O)=O)cc2)cc1 | 85.8% |
| Cc1nn(-c2ccccc2)c2nc(C)n(C(=O)N/N=C/c3ccccc3)c(=O)c12 | 97.6% |
| COc1ccc2[nH]c(=O)c(CSc3ccccc3Nc3nccc(-c4ccc5c(c4)OCO5)n3)cc2c1 | 87.4% |
| O=C(Nc1ccc(-c2ccc3c(c2)NC(=O)/C3=C\c2ccc[nH]2)cc1)Nc1ccc(Cl)c(Cl)c1 | 65.7% |
| COc1ccc(NC(=O)Nc2nc3ccc([N+](=O)[O-])cc3s2)cc1 | 26.4% |
| O=C(c1ccc(O)cc1)C1[C@H](c2ccc(Cl)cc2)[C@@H](c2ccccc2)NC12C(=O)Nc1ccccc12 (stereo not given in full) | 3.49% (active) |
| O=C1/C(=C/c2cccc3c2OCO3)Cc2c(F)cc(Br)cc21 | 110% |
| CN(C)c1ccc(/C=C/c2n(Cc3ccc4ccccc4c3)c3ccccc3[n+]2Cc2ccc3ccccc3c2)cc1 | -75.9% (active) |
| CCC1(OC(=O)c2ccccc2SSCCOC(=O)CCCCC2SCC3NC(=O)NC32)C(=O)OCc2c1cc1n(c2=O)Cc2cc3ccccc3nc2-1 (stereo not given) | 75.3% |
| Cc1oc(-c2ccccc2)nc1CN[C@@H]1C[C@@H]2C[C@H]([C@H]1C)C2(C)C | 37.6% |
| C#CCN(C)CCCOc1ccc(N(CC)C(=O)c2cc(C(C)C)c(O)cc2O)cc1Cl | 0.38% (active) |
